MsrA act = bovine methionine sulfoxide reductase A activation; purified bovine MsrA, absorbance read-out; actives 0.3% (n = 360,000); activation, % at 10.6 µM; AID 602163; in the data active = activation above about 7.5%;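 note: 0% = vehicle and 100% = reference activator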
14-3-3 Bad inh = disrupts binding of bovine 14-3-3 zeta to phospho-Bad peptide. inhibition, % at 21.7 µM. AID 781. TR-FRET 14-3-3zeta/Dy647-pBad peptide displacement, 1 h. actives 0.71% (n = 220,000);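 active = inhibition above about 70%, limit read from the data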;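 note: 0% = full 14-3-3 plus peptide FRET controls and 100% = background without 14-3-3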
Target sequence (P63103 whole entry, looked up): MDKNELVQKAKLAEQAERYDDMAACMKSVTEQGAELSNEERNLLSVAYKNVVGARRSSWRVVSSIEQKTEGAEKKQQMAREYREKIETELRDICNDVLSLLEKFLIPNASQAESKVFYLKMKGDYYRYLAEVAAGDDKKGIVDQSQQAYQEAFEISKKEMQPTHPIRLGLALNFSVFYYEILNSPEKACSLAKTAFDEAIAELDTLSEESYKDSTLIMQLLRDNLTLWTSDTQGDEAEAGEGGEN
MsrA inhibitor = inhibitors of bovine MsrA | AID 651718 | inhibition, % at 15.5 µM | purified bovine MsrA, absorbance read-out | actives 0.75% (n = 360,000); in the data active = inhibition above about 4.5%;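 note: 0% = vehicle wells with enzyme and 100% = reference inhibitor wells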
p-CIP stab down = compounds decreasing mouse p/CIP protein stability; Q05BA5; F442A p/CIP-EGFP cells, EGFP fluorescence, 16 h; decrease of EGFP signal, % at 10 µM; actives 0.01% (n = 290,000);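 active = EGFP signal decrease of at least 30% at 10 µM or well 3 SD below plate mean, unless failing retest; inactive = the rest, including hits failing retest or dose response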
The depositor's hits bear a star; [ ] = another dose, or the depositor's remark. An excerpt weighted towards active compounds, which were near 1.4% of everything screened.

`CCOC(=O)c1sc2nc(CSc3ccccc3)nc(N3CCC(C(N)=O)CC3)c2c1C` gave MsrA act -2, 14-3-3 Bad inh -12, MsrA inhibitor 1 and p-CIP stab down 40*.
Screening CN1C(=O)[C@@]2(C3=C(CCCC3=O)OC3=C2C(=O)OC2(CCCCC2)C3)c2ccccc21 returned MsrA inhibitor -1.
Screening C=CCc1cc(C)ccc1OCCn1ccnc1 returned MsrA act -9, 14-3-3 Bad inh 72*, MsrA inhibitor 2 and p-CIP stab down -10.
For O=C1CCCN1CCCNCC(O)c1ccccc1 (stereo not drawn) the results were MsrA act -1, MsrA inhibitor -1 and p-CIP stab down -10.
CN1OC[C@@H]2CN(C(=O)c3ccc(C#N)cc3)[C@H](c3cccc(Br)c3)C[C@@H]21 was read as MsrA inhibitor -1.
For COc1ccc(Nc2nc(NCc3ccco3)nc(N/N=C/c3ccccc3)n2)cc1 the results were MsrA act -3, 14-3-3 Bad inh 81*, MsrA inhibitor 1 and p-CIP stab down 6.
COc1ccc(/C=C/C(=O)Nc2nonc2NC(C)=O)cc1 was read as MsrA act -7, 14-3-3 Bad inh 2, MsrA inhibitor 4.6* and p-CIP stab down -5.
Screening CCCC(=O)N1CCC1(C)C(=O)NS(=O)(=O)c1ccc(C)cc1 (stereo not drawn) returned MsrA act -1 and MsrA inhibitor 1.
Screening COc1ccc(/C=N/Nc2ncnc3c2[nH]c2ccc(C)cc23)c(OC)c1OC returned MsrA act -4, 14-3-3 Bad inh 87*, MsrA inhibitor 0 and p-CIP stab down -6.
Screening COc1ccc(-c2ccc3c(n2)CCCN3S(=O)(=O)c2c(C)noc2C)cc1 returned MsrA inhibitor 1.
Screening COc1ccccc1CN1CCN(C(=O)c2ccncc2)CC1 returned MsrA act -3, 14-3-3 Bad inh 83*, MsrA inhibitor 0 and p-CIP stab down -1.
For CC(=O)N1C[C@H]2CON(C)[C@H]2C[C@H]1c1ccccc1-c1ccccc1 the results were MsrA inhibitor 0.
For Nc1ccc(N2CCCCCC2)cc1 the results were 14-3-3 Bad inh 80*[fluorescence artefact?] and p-CIP stab down -15.
Screening COc1nc(-c2ccccc2)ccc1-c1noc(COc2ccccc2)n1 returned MsrA act -2, 14-3-3 Bad inh 82*, MsrA inhibitor 1 and p-CIP stab down -18.
`COc1ccc(N2C(=O)C(CN3CCCCC3)C2c2ccccc2)cc1` (stereo not drawn) gave MsrA act -4, 14-3-3 Bad inh 89*, MsrA inhibitor 0 and p-CIP stab down 11.
O=C(CS(=O)(=O)c1ccccc1Cl)N1CCOCC1 was read as MsrA act -4, MsrA inhibitor 1 and p-CIP stab down -6.
CN(C)c1ccc(C2N3CC4(C)CN2CC(C)(C3)C4O)cc1 (stereo not drawn) was read as MsrA act -10, 14-3-3 Bad inh -4, MsrA inhibitor 5.5* and p-CIP stab down 5.
`COc1cc(/C=N/NC(=O)c2ccc(NC(=O)C3CCCCC3)cc2)ccc1O` gave MsrA act -6, MsrA inhibitor 4 and p-CIP stab down 1.
For CC1(C)C2CCC(C2)C1(C)NC(=O)CN1CCOCC1 (stereo not drawn) the results were MsrA act -3, 14-3-3 Bad inh 74*, MsrA inhibitor -1 and p-CIP stab down -10.
`O=c1c2cc(Br)cc(Br)c2oc2nc3n(c(=O)c12)CCCS3` gave 14-3-3 Bad inh -11 and p-CIP stab down 0.
For CCc1c(C)c2cc(Cl)c(O)c(CN(C)C)c2oc1=O the results were MsrA act -15, 14-3-3 Bad inh -2, MsrA inhibitor 4 and p-CIP stab down -12.
Screening Cc1c(Nc2nc3ccccc3n3cnnc23)cccc1[N+](=O)[O-] returned MsrA act -3, MsrA inhibitor 0 and p-CIP stab down -12.
For COc1ccc2nc(Nc3ccc4c(c3)OCO4)sc2c1 the results were MsrA act -3, 14-3-3 Bad inh -4, MsrA inhibitor 1 and p-CIP stab down 3.
For O=C(O)c1ccc(/C=N/N2CCN(Cc3cccc4ccccc34)CC2)cc1 the results were MsrA act -1, 14-3-3 Bad inh 94*, MsrA inhibitor -1 and p-CIP stab down -7.
CCCCCC(=O)Nc1ccc(N2CCN(C(=O)c3ccccc3)CC2)cc1 was read as MsrA act -4, 14-3-3 Bad inh 82*, MsrA inhibitor 1 and p-CIP stab down 1.
For CCOC(=O)c1c(-c2ccc(C)o2)csc1NC(=O)CN1CCN(CC)CC1 the results were MsrA act -1, 14-3-3 Bad inh 71*, MsrA inhibitor 0 and p-CIP stab down 0.
For CC1Cc2ccccc2N1C(=O)CNCCCN(C)C (stereo not drawn) the results were MsrA act 0, 14-3-3 Bad inh 76*, MsrA inhibitor 1 and p-CIP stab down -4.
CCCCNC(=O)C[C@H]1C[C@@]2(C(=O)OC)C(=C[C@H](COCc3ccccc3)O[C@@H]2C)N(CCC2=CCCCC2)C1=O was read as MsrA inhibitor -1.
Screening Cc1noc(C)c1S(=O)(=O)Nc1ccc(C(=O)NC2CCCCC2C)cc1 (stereo not drawn) returned MsrA act -2, 14-3-3 Bad inh 85*, MsrA inhibitor -1 and p-CIP stab down -5.
Screening NC(=S)n1[nH]c(-c2ccc([N+](=O)[O-])cc2)c(N=Nc2cccc(Cl)c2)c1=O returned MsrA act -11, 14-3-3 Bad inh 88*, MsrA inhibitor 1 and p-CIP stab down -19.
`Cc1cc(C)n(-c2nc3ccccc3c(=O)n2OCc2ccc(F)cc2)n1` gave MsrA act -3, 14-3-3 Bad inh 70*[fluorescence artefact?], MsrA inhibitor 1 and p-CIP stab down -4.
`COC(=O)CC/C(O)=C1\C(=O)CC(C)(C)CC1=Nc1ccccc1OC` gave MsrA act -1, 14-3-3 Bad inh 2, MsrA inhibitor 1 and p-CIP stab down 11.
For Nc1nc(-c2ccccc2)nc2nonc12 the results were MsrA act -2 and MsrA inhibitor 2.
`COc1ccc2c(c1)[C@@H](NC(=O)c1ccncc1)[C@@H]1Cc3ccccc3[C@H]21` gave MsrA inhibitor -2.
Screening CCOC1=C/C(=C/c2c(N)n3nc(-c4ccccc4)sc3nc2=O)C=CC1=O returned MsrA act -7, 14-3-3 Bad inh 11, MsrA inhibitor 3 and p-CIP stab down -48.
Screening Nc1nc2c(ncn2[C@@H]2O[C@H](C(=O)N[C@H](Cc3ccccc3)C(=O)NCc3ccccc3)[C@@H](O)[C@H]2O)c(=O)[nH]1 returned MsrA inhibitor 2.
Screening O=C(Oc1cccnc1)c1ccco1 returned MsrA act -2, 14-3-3 Bad inh 81*, MsrA inhibitor 1 and p-CIP stab down 0.
For Nc1ccc(C(=O)O)c(O)c1 the results were MsrA act 1, 14-3-3 Bad inh -12, MsrA inhibitor 3 and p-CIP stab down -4.
